Drawing on PubChem BioAssay (NCI), this text covers growth for 9 compounds.

The panel holds about 83,000 compounds, 20% with a hit somewhere; the sample as a whole holds those more often.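 Each cell line was grown in a 96-well plate and treated with one concentration of compound for 48 hours. Values below 10 were considered active.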 A number with no mark means an inactive call. The source made the active and inactive calls.

Holding throughout (test): NCI-60 one-dose screen, 48 h (100 = growth as untreated, 0 = no growth, -100 = all killed)
Conditions in all cases: 10 µM unless noted

The test system of assay [1] is SR leukemia.
For assay [2], the system named is RPMI-8226 leukemia.
For assay [3], the system named is OVCAR-8 ovarian.
Assay [4] concerns OVCAR-5 ovarian.
Assay [5] relates to OVCAR-4 ovarian.
Assay [6] concerns SK-OV-3 ovarian.
Assay [7] concerns IGROV1 ovarian.
The test system of assay [8] is OVCAR-3 ovarian.
Assay [9] deals with HS 578T breast.
Assay [10] relates to NCI/ADR-RES ovarian.
In assay [11] the test system is T-47D breast.
Assay [12] relates to BT-549 breast.
Assay [13] concerns MDA-MB-435 melanoma.
Assay [14] relates to SW-620 colon.
Assay [15] concerns MCF7 breast.
The subject of assay [16] is HCT-116 colon.
In assay [17] the test system is HCC-2998 colon.
The subject of assay [18] is KM12 colon.

On to `COc1ccccc1Cn1cc2c(c1)-c1oncc1CC2`, for which the growth in assay [1] is 16%; in assay [2] it was 32.5%; in assay [3], 36.2%; in assay [4], 35.2%; in [5], 49.2%; in [6], -18.2% (active). Moreover, the growth was 16.2% in assay [7]; -29.3% (active) in [8]; 8.86% (active) in [9]; -2.96% (active) in assay [10]; 52% in assay [11]; 67.4% in assay [12]. The growth in assay [13] was -53.7% (active); in assay [14], 27%; in assay [15] it was 13.4%; in [16], 9.05% (active); in assay [17] it was -43.1% (active); in [18], 6.78% (active).

Regarding `COC(=O)[C@H](Cc1cn(C)cn1)NC(=O)[C@H](Cc1c[nH]c2ccccc12)NC(=O)Nc1cc(C(F)(F)F)cc(C(F)(F)F)c1`, the growth in assay [1] was -42.8% [100 µM] (active); in assay [2], -38.4% [100 µM] (active); in [3], -78.5% [100 µM] (active); in assay [4] it was -73.6% [100 µM] (active); in [5], -50.7% [100 µM] (active); in assay [6], -89.9% [100 µM] (active). Also, the growth was -46.2% [100 µM] (active) in assay [7]; -95.7% [100 µM] (active) in assay [8]; 10.4% [100 µM] in assay [9]; 69.7% [100 µM] in assay [10]; -72.2% [100 µM] (active) in [11]; -88.6% [100 µM] (active) in assay [12]. Besides, the growth was -88.5% [100 µM] (active) in [13]; -38.1% [100 µM] (active) in [14]; -58.6% [100 µM] (active) in assay [15]; -89.1% [100 µM] (active) in [16]; -96.8% [100 µM] (active) in assay [17]; -86.6% [100 µM] (active) in [18].

For `CCCC(CCC)Oc1ccc(CCCC2=C(O)c3ccccc3C(=O)C2=O)cc1`, the growth in assay [1] was 38.9%; in assay [2] it was 22.5%; in [3], 34.2%; in [4] it was 17.2%; in assay [5], 25.1%; in [6] it was 37.5%. Besides, the growth in [7] was 46.7%; in assay [8] it was 40.8%; in assay [9] it was 34.6%; in assay [10], 28.7%; in assay [11], 65.4%; in assay [12], 35.5%. Moreover, the growth in [13] is 37.4%; in assay [14], 28.1%; in [15] it was 29%; in [16] it was 16.7%; in [17], 13.4%; in assay [18], 23.7%.

`COc1cc(OC)c2c(=O)cc(-c3ccccc3)oc2c1`: the growth is 31.3% in assay [1]; 77.6% in [2]; 103% in [3]; 93.7% in assay [4]; 105% in [5]; 105% in [6]. Moreover, the growth is 7.82% (active) in assay [7]; 104% in [8]; 113% in assay [9]; 109% in assay [10]; 91.2% in assay [11]; 109% in assay [12]. The growth is 95.8% in assay [13]; 89.7% in assay [14]; 102% in [15]; 88.9% in [16]; 97% in assay [17]; 106% in assay [18].

Turning to `CCOC(=O)/C(C#N)=C(/CC)OCC`, the growth in assay [1] is 85.6%; in assay [2], 103%; in assay [3], 98.8%; in [4], 106%; in [5] it was 106%; in [6] it was 105%. For the same compound, the growth in assay [7] was 105%; in assay [8], 104%; in assay [9], 115%; in assay [10], 112%; in assay [11], 100%; in assay [12], 95.2%. The growth in [13] was 105%; in assay [14] it was 102%; in [15], 94.9%; in assay [16], 92%; in assay [17], 113%; in assay [18], 97.7%.

Turning to `Oc1ccccc1/C=N/N=C/c1c(O)ccc2ccccc12`, the growth is 55.4% in [1]; 96.6% in assay [2]; 80.6% in assay [3]; 102% in [4]; 85.4% in assay [5]; 90.8% in assay [6]. Besides, the growth was 47.9% in assay [7]; 80.5% in assay [8]; 101% in assay [9]; 92.5% in assay [10]; 63.4% in assay [11]; 77.8% in assay [12]. Moreover, the growth in assay [13] is 108%; in assay [14], 95%; in [15], 52.7%; in assay [16] it was 83%; in assay [17] it was 91.2%; in [18], 76.4%.

Consider `COc1ccc(Cn2cc3c(c2-c2ccc(OC)cc2)CCc2cnoc2-3)cc1`, for which the growth in [1] is 1.81% (active); in assay [2] it was 16.7%; in [3] it was 23.8%; in assay [4] it was 52.2%; in assay [5], 35.9%; in assay [6], 3.54% (active). In addition, the growth is -2.82% (active) in assay [7]; -18.2% (active) in assay [8]; -2.76% (active) in assay [9]; -3.57% (active) in [10]; 38.7% in assay [11]; 30.3% in [12]. The growth is -29.7% (active) in assay [13]; 22.6% in assay [14]; 4.23% (active) in assay [15]; 4.82% (active) in assay [16]; -30.2% (active) in [17]; 5.5% (active) in assay [18].

For the compound `CC(=O)c1cc(Nc2cc(C)nc(N)n2)cc(C(C)=O)c1`, the growth in assay [1] is 35.8%; in assay [2], 100%; in [3], 98.8%; in assay [4] it was 91.6%; in assay [5], 108%; in [6], 116%. Further, the growth in assay [7] is 91.7%; in assay [8], 112%; in [9], 94.6%; in assay [10], 94%; in [11] it was 85.9%; in [12], 98.7%. The growth was 117% in assay [13]; 92.2% in assay [14]; 110% in assay [15]; 97% in [16]; 51.9% in [17]; 97.3% in assay [18].

In the case of `CCOc1ccc(N(C)c2ccc(/C=C/C3=[N+](C)c4ccccc4C3(C)C)cc2)cc1`, the growth is -26.7% (active) in assay [1]; -20.3% (active) in assay [2]; -15.8% (active) in assay [3]; 40.1% in assay [4]; 37.1% in assay [5]; 16.9% in assay [6]. The growth is 1.79% (active) in assay [7]; -72.9% (active) in assay [8]; 41.7% in [9]; 72.9% in assay [10]; 23.2% in assay [11]; 3.12% (active) in [12]. The growth in [13] was -51% (active); in [14] it was -40.4% (active); in assay [15], 10.1%; in assay [16], -45.6% (active); in assay [17], 11.4%; in assay [18], -93% (active).
